The record followed here is PubChem BioAssay (Tox21).

Structures are written as SMILES. Values joined by “and” are separate entries in the source; they are usually repeats but may differ in a detail not shown here. Identical values can stand only once. Inconclusive results are not listed. Active and inactive are the calls of the source. Unless noted, calls come from the whole dose curve.

Experiment [1] in a line: Nuclear factor erythroid 2-related factor 2/antioxidant responsive element (Nrf2/ARE) small molecule agonists: qHTS cell viability counter screen in human keratinocytes (AID 1919968; active = well fitted curve in the direction sought with a large enough effect in the repeat runs; an effect the other way counts as inactive or inconclusive; note: nearly all actives have a fitted effect of over 55% in size; note: potency is the fitted concentration of half-maximal effect). A digest of the protocol: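 Seed 1,500 KeratinoSens cells per well, then incubate 5 h at 37 C/5% CO2. Add compounds in DMSO and incubate 23 h. Add CellTiter-Fluor, wait 1 h and read fluorescence.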

The nature of experiment [2]: Nuclear factor erythroid 2-related factor 2/antioxidant responsive element (Nrf2/ARE) small molecule agonists: luciferase reporter gene qHTS assay in human keratinocytes (AID 1919969). Note: nearly all actives have a fitted effect of over 35% in size. Note: potency is the fitted concentration of half-maximal effect.
In experiment [3] the target is Gonadotropin-releasing hormone receptor (Homo sapiens) (UniProt P30968). The experiment in a line: Human gonadotropin-releasing hormone receptor (GnRHR) small molecule agonists, calcium flux assay in GnRHR-HEK293 cells (AID 1920063). Note: nearly all actives have a fitted effect of over 35% in size. In a few lines: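 Cells: HEK293 stably expressing human GnRHR. Steps: overnight (18 h) culture, 1 h calcium dye loading at 37 C, compound addition, kinetic fluorescence read at 480/540 nm. Each compound tested at 15 concentrations in triplicate.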
Gonadotropin-releasing hormone receptor (Homo sapiens), sequence (P30968 whole entry, looked up): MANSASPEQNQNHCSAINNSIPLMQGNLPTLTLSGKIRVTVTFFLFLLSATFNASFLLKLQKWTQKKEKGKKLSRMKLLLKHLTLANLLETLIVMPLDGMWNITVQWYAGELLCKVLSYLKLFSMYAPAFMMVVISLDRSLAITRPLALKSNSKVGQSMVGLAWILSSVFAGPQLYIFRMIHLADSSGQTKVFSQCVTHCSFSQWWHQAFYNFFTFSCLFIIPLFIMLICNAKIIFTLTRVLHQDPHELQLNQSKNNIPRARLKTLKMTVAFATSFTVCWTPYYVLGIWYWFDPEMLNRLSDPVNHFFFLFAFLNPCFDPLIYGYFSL
On the technique in general: Calcium flux is commonly read through the fluorescence of an indicator in the cells.

In experiment [4] the target is KiSS-1 receptor (Homo sapiens) (UniProt Q969F8). The experiment in a line: Human kisspeptin (KISS1R) small molecule agonists, calcium flux assay in KISS1R-HEK293 cells (AID 1920064; active = well fitted curve in the direction sought with a large enough effect in the repeat runs; an effect the other way counts as inactive or inconclusive). In a few lines: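 Cells plated and incubated 18 h; dye added, 1 h at 37 C; compounds in DMSO pinned in; signal read at 480/540 nm every second for 3 min. Each compound tested at 15 concentrations in triplicate.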
KiSS-1 receptor (Homo sapiens), sequence (Q969F8 whole entry, looked up): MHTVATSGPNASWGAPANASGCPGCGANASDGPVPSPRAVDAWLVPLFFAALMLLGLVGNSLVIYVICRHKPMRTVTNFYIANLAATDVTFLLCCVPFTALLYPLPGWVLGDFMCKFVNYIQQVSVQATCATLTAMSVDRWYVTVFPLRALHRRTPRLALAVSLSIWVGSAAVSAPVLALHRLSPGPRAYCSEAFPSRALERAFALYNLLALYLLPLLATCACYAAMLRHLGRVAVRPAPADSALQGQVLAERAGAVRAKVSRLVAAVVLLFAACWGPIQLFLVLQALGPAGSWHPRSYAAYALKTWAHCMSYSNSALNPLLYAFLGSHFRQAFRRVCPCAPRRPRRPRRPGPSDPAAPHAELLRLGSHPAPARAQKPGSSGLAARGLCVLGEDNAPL

Experiment [5] is described as follows: G protein-coupled receptor (GPCR) small molecule agonists, calcium flux assay: HEK293 wild type cell line counter screen (AID 1920065). A digest of the protocol: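 Counter-screen of the Tox21 10K library for non-specific calcium release: dye-loaded cells received compounds in DMSO and were monitored by kinetic fluorescence (480/540 nm, 3 min). Fifteen concentrations, run in triplicate.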

A short description of experiment [6]: p53 small molecule agonists, cell-based qHTS assay with human liver microsomes (AID 1963577).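 Note: p53 response element beta-lactamase reporter cells with liver microsomes plus NADPH.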 In a few lines: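 p53RE-bla cells; 5 h settle, 37 C/5% CO2; cpd + HLM 0.5 mg/mL + NADPH 0.5 mg/mL (final); 16 h 37 C; LiveBLAzer 2 h RT dark; fluorescence readout.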
In general terms: In qHTS, concentration-response curves come from the screen itself.

Experiment [7] is described as follows: p53 small molecule agonists, cell-based qHTS assay with rat liver microsomes (AID 1963578). In a few lines: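 Rat liver microsome activation: microsomes 0.5 mg/mL, NADPH 0.5 mg/mL final; p53RE-bla cells, 16 h 37 C; LiveBLAzer readout, 2 h RT dark.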
Experiment [8] is described as follows: p53 small molecule agonists, cell-based qHTS assay with human liver microsomes: qHTS cell viability counter screen (AID 1963579). Note: nearly all actives have a fitted effect of over 45% in size. A digest of the protocol:
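Luminescent CellTiter-Glo read-out, 30 min at room temperature, gauged cytotoxicity in p53RE-bla cells exposed 16 h at 37 C to DMSO-dissolved compounds with metabolic activation by human liver microsomes and NADPH, each 0.5 mg/mL final.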

Experiment [9] can be described thus: p53 small molecule agonists, cell-based qHTS assay (AID 1963582; active = well fitted activation curve with a large enough effect in the signal ratio in the repeat runs, not every such curve was filed as active; the % refers to the signal ratio). A digest of the protocol: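 Quantitative HTS in p53RE-bla cells: after a 5 h settling period, compounds delivered in DMSO were left on cells for 16 h at 37 C, and reporter induction was measured as fluorescence following 2 h substrate loading.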
Experiment [10] deals with 5-hydroxytryptamine receptor 2A (Homo sapiens) (UniProt P28223). The experiment can be described thus: 5-hydroxytryptamine receptor 2A (HTR2A) small molecule antagonists, cell-based qHTS assay (AID 1963586). Note: nearly all actives have a fitted effect of over 45% in size. In a few lines:
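Antagonist-mode intracellular calcium assay: DOI (4 nM) added after 5 min compound pre-incubation at room temperature to dye-loaded HTR2A-CHO cells. Fluorescence followed for 3 min, sampled every second.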

Experiment [11] shares this target. The experiment can be described thus: 5-hydroxytryptamine receptor 2A (HTR2A) small molecule agonists, cell-based qHTS assay (AID 1963587). Note: nearly all actives have a fitted effect of over 30% in size. A digest of the protocol: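 CHO cells stably expressing human HTR2A, plated 18 h, loaded with calcium dye 1 h at 37 C. Agonist mode: compounds added and intracellular calcium fluorescence recorded kinetically for 2 min at 1 sec intervals.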

Experiment [12] concerns the target Muscarinic acetylcholine receptor M1 (Homo sapiens) (UniProt P11229). The experiment can be described thus: Cholinergic receptor muscarinic 1 (CHRM1) small molecule antagonists, cell-based qHTS assay (AID 1963588). Note: nearly all actives have a fitted effect of over 40% in size. In a few lines:
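CHRM1-CHO calcium-flux assay, antagonist mode. Cells were seeded 18 h, dye-loaded 1 h at 37 C and given compound for 5 min at RT, then acetylcholine was added at 50nM. FDSS fluorescence was read 3 min; 15 concentrations, three runs.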

Experiment [13] has the same target. The experiment can be described thus: Cholinergic receptor muscarinic 1 (CHRM1) small molecule agonists, cell-based qHTS assay (AID 1963589). Note: nearly all actives have a fitted effect of over 35% in size. In a few lines:
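Agonist-mode qHTS in CHO cells stably carrying human muscarinic M1. Intracellular calcium is tracked by fluorescence every second after compound transfer; each compound runs at 15 concentrations in three independent runs.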

Experiment [14] can be described thus: cAMP Responsive Elements (CRE) small molecule antagonists, cell-based qHTS assay (AID 1963591; active = well fitted inhibition curve with a large enough effect in the signal ratio in the repeat runs, not every such curve was filed as active; the % refers to the signal ratio). In a few lines: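 Antagonist mode: test compounds are co-incubated with the adenylyl cyclase activator NKH477 (0.25 uM final) on CRE-bla HEK293T cells for 3 h at 37 °C, followed by LiveBLAzer substrate loading.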
Experiment [15] addresses Beta-2 adrenergic receptor (Homo sapiens) (UniProt P07550). The experiment can be described thus: Adrenergic beta2 receptor (ADRB2) small molecule antagonists, cell-based qHTS assay (AID 1963592). Note: series mostly up to about 92 µM; nearly all actives have a fitted effect of over 50% in size. In a few lines: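 Cells (CHO, stable ADRB2 overexpression) incubated 18-20hr at 37C; compounds added from DMSO; agonist mix (1nM isoproterenol, 100uM IBMX, 25uM Ro-20-1724) added; 0.5hr RT; d2-cAMP and anti-cAMP-cryptate added; 1hr RT; 665/615 nm read.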

The target in experiment [16] is D(2) dopamine receptor (Homo sapiens) (UniProt P14416). The experiment in a line: Dopamine D2 receptor (DRD2) small molecule agonists, cell-based qHTS assay (AID 1963594). Note: nearly all actives have a fitted effect of over 35% in size. In a few lines:
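HEK293 cells stably expressing human DRD2, pre-treated with PDE inhibitor Ro20-1724 (0.1 mM final) and compound 10 min at room temperature, then stimulated with NKH477 (200nM […]) for 30 min. cAMP read by HTRF (665/620 nm).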

Experiment [17] shares this target. The experiment can be described thus: Dopamine D2 receptor (DRD2) small molecule antagonists, cell-based qHTS assay (AID 1963595; active = well fitted inhibition curve with a large enough effect in the signal ratio in the repeat runs, with a control signal flat; the % refers to the signal ratio). In a few lines: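 Cells were plated and grown for 24 h at 37 °C. Ro20-1724 (0.1 mM final) went in first, then compound for 10 min. NKH477 (200 nM) with quinpirole (12 nM) followed for 30 min at RT, then HTRF detection reagents for 1 h.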

The nature of experiment [18]: p53 small molecule agonists, cell-based qHTS assay: qHTS cell viability counter screen (AID 1963581). Note: nearly all actives have a fitted effect of over 45% in size. In a few lines:
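Cells: HCT-116 with p53 response element-driven beta-lactamase. Treatment: 16 h, 37 C, compounds in DMSO. Read: CellTiter-Glo luminescence after 30 min RT.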

The target of experiment [19] is Beta-2 adrenergic receptor (Homo sapiens) (UniProt P07550). The experiment can be described thus: Adrenergic beta2 receptor (ADRB2) small molecule agonists, cell-based qHTS assay (AID 1963593).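 Note: CHO cells stably overexpressing human ADRB2.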 In a few lines: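 CHO cells stably over-expressing ADRB2 were plated overnight at 37C, then dosed with compounds plus a stimulation mix containing 100uM IBMX and 25uM Ro-20-1724 for 0.5hr at room temperature. cAMP was measured by HTRF competition, 1hr.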
Beta-2 adrenergic receptor (Homo sapiens), sequence (P07550 whole entry, looked up): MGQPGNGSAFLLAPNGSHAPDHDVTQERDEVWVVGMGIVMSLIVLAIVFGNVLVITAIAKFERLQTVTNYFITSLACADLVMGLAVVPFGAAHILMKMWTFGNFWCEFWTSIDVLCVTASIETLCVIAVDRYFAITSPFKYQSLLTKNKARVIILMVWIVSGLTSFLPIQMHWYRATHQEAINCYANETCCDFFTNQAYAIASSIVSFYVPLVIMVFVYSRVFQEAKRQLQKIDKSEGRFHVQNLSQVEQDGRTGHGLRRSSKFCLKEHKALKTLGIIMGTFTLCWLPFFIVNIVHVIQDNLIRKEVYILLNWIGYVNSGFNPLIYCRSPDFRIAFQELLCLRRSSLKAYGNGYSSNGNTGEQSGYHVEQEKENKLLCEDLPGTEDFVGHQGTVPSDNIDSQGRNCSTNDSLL

Experiment [20] is described as follows: cAMP Responsive Elements (CRE) small molecule agonists, cell-based qHTS assay (AID 1963590). In a few lines: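 Agonist mode qHTS in CRE-bla HEK 293T cells: compounds dosed from DMSO for 3 h at 37 C/5% CO2, followed by LiveBLAzer B/G FRET substrate for 2 h at room temperature.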

5-hydroxytryptamine receptor 2A (Homo sapiens), sequence (P28223 whole entry, looked up): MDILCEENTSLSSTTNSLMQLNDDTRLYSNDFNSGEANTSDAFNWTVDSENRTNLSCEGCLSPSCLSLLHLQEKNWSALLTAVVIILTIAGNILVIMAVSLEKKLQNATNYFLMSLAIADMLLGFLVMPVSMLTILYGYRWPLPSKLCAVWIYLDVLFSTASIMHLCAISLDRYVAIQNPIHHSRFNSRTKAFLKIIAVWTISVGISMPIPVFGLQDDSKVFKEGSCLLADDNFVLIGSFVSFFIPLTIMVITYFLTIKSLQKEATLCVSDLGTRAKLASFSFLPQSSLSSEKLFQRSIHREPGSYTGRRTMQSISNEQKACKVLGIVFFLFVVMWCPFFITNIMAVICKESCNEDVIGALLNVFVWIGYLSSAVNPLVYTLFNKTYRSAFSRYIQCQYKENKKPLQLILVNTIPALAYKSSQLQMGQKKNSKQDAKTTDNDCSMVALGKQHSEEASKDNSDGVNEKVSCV
Muscarinic acetylcholine receptor M1 (Homo sapiens), sequence (P11229 whole entry, looked up): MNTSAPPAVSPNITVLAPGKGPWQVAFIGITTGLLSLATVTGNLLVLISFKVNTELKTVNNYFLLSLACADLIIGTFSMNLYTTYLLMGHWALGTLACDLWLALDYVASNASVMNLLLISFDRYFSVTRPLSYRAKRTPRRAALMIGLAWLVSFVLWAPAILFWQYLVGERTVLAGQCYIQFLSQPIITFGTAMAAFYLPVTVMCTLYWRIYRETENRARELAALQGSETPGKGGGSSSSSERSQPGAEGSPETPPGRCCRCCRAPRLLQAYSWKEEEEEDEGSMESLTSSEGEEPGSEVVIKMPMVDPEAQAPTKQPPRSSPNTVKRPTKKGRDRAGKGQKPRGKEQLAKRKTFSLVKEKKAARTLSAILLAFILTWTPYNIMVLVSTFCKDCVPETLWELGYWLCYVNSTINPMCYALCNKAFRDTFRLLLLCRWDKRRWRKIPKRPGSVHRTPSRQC
D(2) dopamine receptor (Homo sapiens), sequence (P14416 whole entry, looked up): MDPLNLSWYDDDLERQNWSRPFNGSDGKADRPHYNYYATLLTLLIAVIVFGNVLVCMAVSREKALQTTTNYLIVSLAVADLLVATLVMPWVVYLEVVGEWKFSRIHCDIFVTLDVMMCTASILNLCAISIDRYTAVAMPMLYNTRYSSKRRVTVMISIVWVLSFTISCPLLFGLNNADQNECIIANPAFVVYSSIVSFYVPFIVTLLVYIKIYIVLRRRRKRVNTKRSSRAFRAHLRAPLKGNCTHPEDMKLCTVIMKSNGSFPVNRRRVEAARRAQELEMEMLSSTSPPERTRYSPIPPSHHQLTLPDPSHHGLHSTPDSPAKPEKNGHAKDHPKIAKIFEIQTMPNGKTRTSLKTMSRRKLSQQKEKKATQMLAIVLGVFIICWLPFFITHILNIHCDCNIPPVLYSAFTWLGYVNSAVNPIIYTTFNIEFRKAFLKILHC

Regarding `O=C(O)c1ccc(OCCN2CCCCC2)cc1`, the Potency result in [1], in [2], in [3], in experiment [4], in [5] and in experiment [6] was “inactive” each time. Besides, the Potency result in experiment [7], in experiment [8], in experiment [9], in experiment [10], in experiment [11] and in experiment [12] was “inactive” each time. The Potency result in experiment [13], in [14], in experiment [15], in experiment [16] and in experiment [17] was “inactive” each time.

As to `Oc1ccc(/C=C/c2cc(O)cc(O)c2)cc1`, the Potency entry in experiment [1], in [3], in experiment [4], in [5], in experiment [6] and in experiment [7] was “inactive” in each case. Also, the Potency entry in [8], in experiment [18], in experiment [9], in experiment [14], in [19] and in experiment [16] was “inactive” each time. In addition, in experiment [17], the Potency entry was “inactive”. Also, the Potency in experiment [2] was 4.9 µM (active) and 7.7 µM (active) and 11.9 µM (active).

Turning to `Cc1cc(C)c(S(=O)(=O)O)cc1N=Nc1cc(S(=O)(=O)O)c2ccccc2c1O`, the Potency in experiment [1] was 30.6 µM (active). In addition, the Potency result in experiment [2], in experiment [3], in experiment [4], in experiment [5], in experiment [6] and in experiment [7] was “inactive” in each case. For the same compound, the Potency result in experiment [18], in experiment [9], in experiment [10], in experiment [11], in experiment [12] and in experiment [20] was “inactive” in each case. The Potency result in experiment [14] and in [15] was “inactive” each time.

In the case of `C=COCCOCCOCCOC=C`, the Potency result in experiment [1], in [2], in experiment [3], in experiment [4], in experiment [5] and in [6] was “inactive” each time. In addition, the Potency entry in experiment [7], in experiment [18], in experiment [9], in experiment [10], in [11] and in experiment [12] was “inactive” throughout. Also, the Potency entry in experiment [13], in [20], in experiment [14], in experiment [19], in experiment [16] and in [17] was “inactive” each time.

On to `CCCCCCCCCCCCCCCC(=O)NCCO`, for which the Potency entry in experiment [1], in [2], in [3], in [4], in [5] and in experiment [6] was “inactive” in each case. The Potency result in experiment [7], in [18], in experiment [9], in experiment [10], in [11] and in [13] was “inactive” in each case. In addition, the Potency entry in experiment [14], in experiment [15], in experiment [19] and in experiment [16] was “inactive” each time.

In the case of `CCCCCCCCCCCC(=O)OC[C@@H](O)[C@H]1OC[C@H](OCCO)[C@H]1OCCO`, the Potency result in experiment [1], in experiment [3], in experiment [4], in [5], in experiment [6] and in experiment [7] was “inactive” throughout. The Potency entry in experiment [18], in [9], in experiment [10], in [11], in [12] and in experiment [13] was “inactive” each time. In addition, the Potency entry in experiment [20], in experiment [14], in experiment [15], in experiment [19], in [16] and in experiment [17] was “inactive” each time. The Potency in experiment [2] is 23.7 µM (active).

For the compound `FC(F)(F)c1ccccc1-n1ccnc1`, the Potency entry in [1], in experiment [2], in [3], in experiment [4], in [5] and in experiment [6] was “inactive” in each case. Also, the Potency entry in experiment [7], in experiment [8], in [9], in experiment [10], in experiment [11] and in experiment [12] was “inactive” each time. Besides, the Potency result in [13], in experiment [20], in [14], in experiment [15], in experiment [19] and in [16] was “inactive” each time. Also, the Potency result in experiment [17] was “inactive”.

In the case of `COc1ccc2cc1Oc1cc3c(cc1OC)CC[N+](C)(C)[C@H]3Cc1ccc(cc1)Oc1c(OC)c(OC)cc3c1[C@@H](C2)[N+](C)(C)CC3`, the Potency entry in experiment [1], in experiment [2], in experiment [3], in experiment [4], in experiment [5] and in experiment [6] was “inactive” in each case. Besides, the Potency result in [7], in [18], in experiment [9], in experiment [10], in experiment [11] and in [12] was “inactive” in each case. For the same compound, the Potency entry in experiment [13], in experiment [20], in experiment [14], in experiment [15], in experiment [19] and in [16] was “inactive” throughout. In addition, the Potency result in experiment [17] is “inactive”.
